Data reported in PubChem BioAssay AID1159580 (chemical genetic matrix, 2015).
In all, about 5,500 compounds went through this assay and about 2,000 (36%) were called active. Not shown: some 18% with an inconclusive outcome. No stated cut-off is given here; in the data, active means normalized growth mostly below about 0.91 (no sharp cut-off); inconclusive means no clear call, values can overlap the other calls; inactive means mostly above about 0.92. This is one part of the list.

Assay: chemical genetic growth profiling, strain panel (AID 1159580);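 further: tested at 20 µM; growth read once vehicle control cultures reached saturation at 30 °C; 1 = growth at the plate median or of vehicle wells; lower values mean less growth of the strain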
Details: S. cerevisiae deletion strains, growth OD

Measured: normalized growth

CC(=O)NC1C(O)OC(COS(=O)(=O)O)C(OC2OC(C(=O)O)C(OC3OC(CO)C(OC4OC(C(=O)O)C(O)C(O)C4OS(=O)(=O)O)C(OS(=O)(=O)O)C3NS(=O)(=O)O)C(O)C2OS(=O)(=O)O)C1O (stereo not drawn)
inactive: locus YAL021C, strain ccr4, active compounds read low 0.991 | locus YAL026C, strain drs2, active compounds read low 0.974 | locus YAL030W, strain snc1, active compounds read low 0.988 | locus YBL061C, strain skt5, active compounds read low 0.964 | locus YBR009C, strain hhf1, active compounds read low 0.989 | locus YBR023C, strain chs3, active compounds read low 0.971 | locus YBR171W, strain sec66, active compounds read low 0.957 | locus YBR231C, strain swc5, active compounds read low 0.991 | locus YBR279W, strain paf1, active compounds read low 0.981 | locus YCL011C, strain gbp2, active compounds read low 0.976 | locus YCL016C, strain dcc1, active compounds read low 0.971 | locus YCL061C, strain MRC1, active compounds read low 0.978 | locus YCL069W, strain vba3, active compounds read low 0.976 | locus YCR088W, strain abp1, active compounds read low 0.974 | locus YDL005C, strain med2, active compounds read low 0.978 | locus YDL040C, strain nat1, active compounds read low 0.973 | locus YDR001C, strain nth1, active compounds read low 0.976 | locus YDR069C, strain doa4, active compounds read low 0.978 | locus YDR137W, strain rgp1, active compounds read low 0.92 | locus YDR159W, strain sac3, active compounds read low 0.992 | locus YDR195W, strain ref2 0.965 | locus YDR297W, strain sur2, active compounds read low 0.981 | locus YDR334W, strain swr1, active compounds read low 0.96 | locus YDR335W, strain msn5, active compounds read low 0.978 | locus YDR392W, strain spt3, active compounds read low 0.979 | locus YEL003W, strain gim4, active compounds read low 0.978 | locus YEL037C, strain rad23, active compounds read low 0.978 | locus YEL061C, strain CIN8 (second series), active compounds read low 0.976 | locus YER015W, strain faa2, active compounds read low 0.986 | locus YER016W, strain bim1, active compounds read low 0.982 | locus YER111C, strain swi4, active compounds read low 0.968 | locus YER155C, strain BEM2 (second series), active compounds read low 0.975 | locus YFR010W, strain ubp6, active compounds read low 0.968 | locus YGL167C, strain pmr1, active compounds read low 0.97 | locus YGL173C, strain kem1, active compounds read low 0.966 | locus YGL227W, strain vid30, active compounds read low 0.975 | locus YGL240W, strain doc1, active compounds read low 0.996 | locus YGL253W, strain hxk2, active compounds read low 0.994 | locus YHR013C, strain ard1, active compounds read low 0.947 | locus YHR027C, strain rpn1, active compounds read low 0.979 | locus YHR142W, strain chs7, active compounds read low 0.957 | locus YJL092W, strain hpr5, active compounds read low 0.976 | locus YJL095W, strain BCK1 (second series), active compounds read low 0.979 | locus YJL115W, strain asf1, active compounds read low 0.967 | locus YJL129C, strain trk1, active compounds read low 0.986 | locus YJL154C, strain vps35, active compounds read low 0.974 | locus YJL164C, strain tpk1, active compounds read low 0.979 | locus YJL166W, strain qcr8, active compounds read low 0.982 | locus YJL187C, strain SWE1, active compounds read low 0.978 | locus YKL160W, strain elf1, active compounds read low 0.976 | locus YKR026C, strain gcn3, active compounds read low 0.978 | locus YKR091W, strain srl3, active compounds read low 0.984 | locus YLL001W, strain dnm1, active compounds read low 0.975 | locus YLL026W, active compounds read low 0.981 | locus YLL041C, strain sdh2, active compounds read low 0.982 | locus YLR027C, strain aat2, active compounds read low 0.982 | locus YLR221C, strain rsa3, active compounds read low 0.969 | locus YLR258W, strain gsy2, active compounds read low 0.986 | locus YLR262C, strain YPT6 (second series), active compounds read low 0.977 | locus YLR320W, strain mms22, active compounds read low 0.977 | locus YLR342W, strain FKS1, active compounds read low 0.98 | locus YLR357W, strain rsc2, active compounds read low 0.964 | locus YLR370C, strain arc18, active compounds read low 0.966 | locus YLR384C, strain iki3, active compounds read low 0.963 | locus YML120C, strain ndi1, active compounds read low 0.981 | locus YMR058W, strain fet3, active compounds read low 0.987 | locus YMR125W, strain sto1, active compounds read low 0.981 | locus YMR129W, active compounds read low 0.983 | locus YMR205C, strain PFK2, active compounds read low 0.982 | locus YMR231W, strain pep5, active compounds read low 0.967 | locus YNL071W, strain lat1, active compounds read low 0.983 | locus YNL209W, strain ssb2, active compounds read low 0.975 | locus YNL248C, strain rpa49, active compounds read low 0.98 | locus YNL322C, strain KRE1 (second series), active compounds read low 0.989 | locus YNR049C, strain mso1, active compounds read low 0.987 | locus YOR001W, strain rrp6, active compounds read low 0.97 | locus YOR070C, strain gyp1, active compounds read low 0.978 | locus YOR080W, strain dia2, active compounds read low 0.969 | locus YOR083W, strain WHI5, active compounds read low 0.986 | locus YOR106W, strain vam3, active compounds read low 0.984 | locus YOR265W, strain rbl2, active compounds read low 0.972 | locus YOR270C, strain vph1, active compounds read low 0.952 | locus YOR290C, strain snf2, active compounds read low 0.961 | locus YPL051W, strain arl3, active compounds read low 0.977 | locus YPL078C, strain atp4, active compounds read low 0.97 | locus YPL106C, strain sse1, active compounds read low 0.97 | locus YPL240C, strain hsp82, active compounds read low 0.982

O=c1onc2n1-c1cc(Br)ccc1OC2
active: locus YNL153C, strain GIM3, active compounds read low 0.763
inactive: locus YAL013W, strain DEP1, active compounds read low 0.994 | locus YAL040C, strain CLN3, active compounds read low 0.991 | locus YCL061C, strain MRC1 (second series), active compounds read low 1.01 | locus YDR363W, strain ESC2, active compounds read low 0.995 | locus YER002W, strain NOP16, active compounds read low 1 | locus YGR078C, strain PAC10, active compounds read low 0.952 | locus YJR075W, strain HOC1, active compounds read low 1 | locus YMR263W, strain SAP30, active compounds read low 1.01 | locus YMR307W, strain GAS1, active compounds read low 0.989 | locus YNL175C, strain NOP13, active compounds read low 1 | locus YNL197C, strain WHI3, active compounds read low 1.02 | locus YNL224C, strain SQS1, active compounds read low 1 | locus YNL322C, strain KRE1, active compounds read low 0.998 | locus YOR083W, strain WHI5 (second series), active compounds read low 0.882 | locus YPL241C, strain CIN2, active compounds read low 1
